Source: PubChem BioAssay (NCI)
This is part of a sample that, as a whole, favours compounds with a hit. Of some 83,000 tested, about 20% had one in any assay.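 Assay: single dose, 48 h. Readout: percent growth (0 = no net growth; negative = cell death). Active: <10.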 The source made the active and inactive calls.

How the values were obtained:
Assay in all cases: NCI-60 one-dose screen, 48 h (100 = growth as untreated, 0 = no growth, -100 = all killed)
Conditions in all cases: 10 µM unless noted
NCI-H23 lung = system: NCI-H23 lung
NCI-H226 lung = system: NCI-H226 lung
NCI-H322M lung = system: NCI-H322M lung
NCI-H460 lung = system: NCI-H460 lung
HOP-92 NSCLC = system: HOP-92 NSCLC
NCI-H522 lung = system: NCI-H522 lung
A549/ATCC NSCLC = system: A549/ATCC NSCLC
786-0 renal = system: 786-0 renal
COLO 205 colon = system: COLO 205 colon
DU-145 prostate = system: DU-145 prostate
K-562 leukemia = system: K-562 leukemia
MALME-3M melanoma = system: MALME-3M melanoma
MDA-MB-231 breast = system: MDA-MB-231 breast
RXF 393 renal = system: RXF 393 renal
SF-268 CNS = system: SF-268 CNS
SF-295 CNS = system: SF-295 CNS
SF-539 CNS = system: SF-539 CNS
UACC-257 melanoma = system: UACC-257 melanoma
M14 melanoma = system: M14 melanoma

Measured: growth

Cc1ccc2c(c1)c1nc3cc(C)c(C)cc3nc1n2CCN(C)C
active: NCI-H226 lung 7.71% | NCI-H460 lung 9.12% | COLO 205 colon -5.24% | K-562 leukemia 8.09% | MALME-3M melanoma -8.13% | SF-295 CNS 5.24%
inactive: NCI-H23 lung 13.5% | NCI-H322M lung 16.3% | HOP-92 NSCLC 32.1% | NCI-H522 lung 31.2% | A549/ATCC NSCLC 12.2% | 786-0 renal 26.5% | DU-145 prostate 20.5% | MDA-MB-231 breast 19.3% | RXF 393 renal 16.2% | SF-268 CNS 30.3% | SF-539 CNS 11.4% | UACC-257 melanoma 13.1% | M14 melanoma 13.3%

COC(=O)[C@]12CC[C@@H](C)[C@H](C)[C@@H]1C1=CC[C@@H]3[C@@]4(C)C=C(O)C(=O)C(C)=C4CC[C@@]3(C)[C@]1(C)CC2
active: NCI-H522 lung -14.1% | MDA-MB-231 breast 5.7%
inactive: NCI-H23 lung 22.1% | NCI-H226 lung 22.4% | NCI-H322M lung 82.6% | NCI-H460 lung 46.8% | HOP-92 NSCLC 26.4% | A549/ATCC NSCLC 39.5% | 786-0 renal 68% | COLO 205 colon 37.1% | DU-145 prostate 54.4% | K-562 leukemia 19.3% | MALME-3M melanoma 86.2% | RXF 393 renal 27.6% | SF-268 CNS 60% | SF-295 CNS 34.7% | SF-539 CNS 32.3% | M14 melanoma 24.9%

Cc1cc(C)nc(NC(N)=NCCc2ccccc2)n1
inactive: NCI-H23 lung 50.4% | NCI-H226 lung 52.6% | NCI-H322M lung 52.1% | NCI-H460 lung 23.9% | HOP-92 NSCLC 39.2% | NCI-H522 lung 29.9% | A549/ATCC NSCLC 33.1% | 786-0 renal 50.1% | COLO 205 colon 40.1% | DU-145 prostate 42.6% | MDA-MB-231 breast 51.6% | RXF 393 renal 51.4% | SF-268 CNS 39.5% | SF-539 CNS 36.7% | UACC-257 melanoma 30.2% | M14 melanoma 31.8%

O=[N+]([O-])c1ccc(N/N=C(\C(=N/Nc2ccc([N+](=O)[O-])cc2[N+](=O)[O-])c2ccccc2)c2ccccc2)c([N+](=O)[O-])c1
inactive: NCI-H23 lung 104% | NCI-H226 lung 93.5% | NCI-H322M lung 85.6% | NCI-H460 lung 52.1% | HOP-92 NSCLC 92.4% | NCI-H522 lung 83.4% | A549/ATCC NSCLC 51.4% | 786-0 renal 90.5% | COLO 205 colon 43.8% | DU-145 prostate 86.4% | K-562 leukemia 97.3% | MALME-3M melanoma 65.6% | MDA-MB-231 breast 94.2% | RXF 393 renal 111% | SF-268 CNS 82.6% | SF-295 CNS 94.6% | SF-539 CNS 89.2% | UACC-257 melanoma 95.2% | M14 melanoma 100%

Nc1ccc(Br)cn1
inactive: NCI-H23 lung 104% | NCI-H226 lung 99.9% | NCI-H322M lung 104% | NCI-H460 lung 106% | HOP-92 NSCLC 89.4% | NCI-H522 lung 95.4% | A549/ATCC NSCLC 103% | 786-0 renal 106% | COLO 205 colon 113% | DU-145 prostate 112% | K-562 leukemia 117% | MDA-MB-231 breast 99.3% | RXF 393 renal 108% | SF-268 CNS 110% | SF-295 CNS 114% | SF-539 CNS 99.1% | UACC-257 melanoma 106% | M14 melanoma 98.6%

COc1ccccc1-n1cnc(N)c1C(=O)c1cc(OC)c(OC)c(OC)c1
active: NCI-H522 lung 1.87%
inactive: NCI-H23 lung 70% | NCI-H226 lung 56.7% | NCI-H322M lung 81.4% | NCI-H460 lung 14.5% | HOP-92 NSCLC 70.3% | A549/ATCC NSCLC 47.9% | 786-0 renal 37.9% | COLO 205 colon 66.1% | DU-145 prostate 73.9% | K-562 leukemia 22% | MALME-3M melanoma 50.1% | MDA-MB-231 breast 64.8% | RXF 393 renal 33% | SF-268 CNS 38.5% | SF-295 CNS 24.9% | SF-539 CNS 35.6% | UACC-257 melanoma 59.8% | M14 melanoma 44.5%

Cc1ccc(Cc2cnc(NC(=O)/C=C/c3cccc(C)c3)s2)cc1
inactive: NCI-H23 lung 13.3% | NCI-H226 lung 36.8% | NCI-H322M lung 46.1% | HOP-92 NSCLC 70.4% | NCI-H522 lung 18.6% | A549/ATCC NSCLC 16.1% | 786-0 renal 17.8% | DU-145 prostate 16.2% | K-562 leukemia 13.7% | MALME-3M melanoma 31.4% | SF-268 CNS 44.7% | UACC-257 melanoma 67.7%
active: NCI-H460 lung 1.93% | COLO 205 colon -4.26% | MDA-MB-231 breast 3.61% | RXF 393 renal -0.16% | SF-295 CNS -13.6% | SF-539 CNS -30.1% | M14 melanoma -12.4%

Nc1nc2c3ccncc3cc(-c3cccc(Cl)c3)c2c2cnccc12
inactive: NCI-H23 lung 66.8% | NCI-H226 lung 33.1% | NCI-H322M lung 70.4% | NCI-H460 lung 12.9% | HOP-92 NSCLC 50.3% | NCI-H522 lung 48.4% | A549/ATCC NSCLC 28.3% | 786-0 renal 21.3% | COLO 205 colon 20.9% | DU-145 prostate 40.5% | K-562 leukemia 17.1% | MALME-3M melanoma 57% | MDA-MB-231 breast 52.8% | RXF 393 renal 10.4% | SF-268 CNS 49.5% | SF-295 CNS 31.4% | SF-539 CNS 30.1% | UACC-257 melanoma 59% | M14 melanoma 45.7%

Cn1cc(-c2csc(-c3cn(CCN)c4ccccc34)n2)c2cccnc21
active: K-562 leukemia -44.3%
inactive: NCI-H23 lung 59.3% | NCI-H226 lung 66.4% | NCI-H322M lung 70.9% | NCI-H460 lung 24.8% | HOP-92 NSCLC 37.6% | NCI-H522 lung 65.8% | A549/ATCC NSCLC 40% | 786-0 renal 46.7% | COLO 205 colon 20.7% | DU-145 prostate 75.6% | MALME-3M melanoma 68.2% | MDA-MB-231 breast 45.7% | RXF 393 renal 70.9% | SF-268 CNS 64.4% | SF-295 CNS 58.6% | SF-539 CNS 47.9% | UACC-257 melanoma 78.1% | M14 melanoma 43.4%

C=C(C)[C@@H]1CC[C@]2(C(=O)N3CCCNCC3)CC[C@]3(C)[C@H](CC[C@@H]4[C@@]5(C)CCC(=O)C(C)(C)[C@@H]5CC[C@]43C)[C@@H]12
inactive: NCI-H23 lung 98.4% | NCI-H226 lung 90.7% | NCI-H322M lung 102% | HOP-92 NSCLC 48.4% | NCI-H522 lung 101% | A549/ATCC NSCLC 86.2% | 786-0 renal 94.9% | COLO 205 colon 101% | DU-145 prostate 93.6% | K-562 leukemia 78.4% | MALME-3M melanoma 99.3% | MDA-MB-231 breast 88.7% | RXF 393 renal 81.9% | SF-268 CNS 84.9% | SF-295 CNS 104% | SF-539 CNS 99.9% | UACC-257 melanoma 98.4% | M14 melanoma 100%

Cn1cc(-c2csc(-c3c[nH]c4ccc(F)cc34)n2)c2cccnc21
inactive: NCI-H23 lung 50.4% | NCI-H226 lung 59.7% | NCI-H322M lung 74.8% | NCI-H460 lung 11.4% | HOP-92 NSCLC 71.9% | NCI-H522 lung 12.6% | A549/ATCC NSCLC 46.5% | 786-0 renal 66.6% | COLO 205 colon 35.6% | DU-145 prostate 61.9% | K-562 leukemia 19.8% | MDA-MB-231 breast 50.1% | RXF 393 renal 54.4% | SF-268 CNS 51.1% | SF-295 CNS 14.8% | SF-539 CNS 31% | UACC-257 melanoma 63.4% | M14 melanoma 13.7%

CCN(CC)CCCCCCNc1ccnc2cc(Cl)ccc12
inactive: NCI-H23 lung 83.4% | NCI-H226 lung 108% | NCI-H322M lung 96.2% | NCI-H460 lung 92.9% | HOP-92 NSCLC 98.8% | NCI-H522 lung 125% | A549/ATCC NSCLC 96.2% | 786-0 renal 90.9% | DU-145 prostate 92.8% | K-562 leukemia 30.1% | MALME-3M melanoma 99.6% | MDA-MB-231 breast 51.8% | SF-268 CNS 77.4% | SF-295 CNS 97% | SF-539 CNS 52.5% | UACC-257 melanoma 102% | M14 melanoma 38%
active: COLO 205 colon 9.2%

O=C1C=Cc2ncccc2C1=O
active: K-562 leukemia 0.688%
inactive: NCI-H23 lung 70% | NCI-H226 lung 81.8% | NCI-H322M lung 97.7% | HOP-92 NSCLC 97% | NCI-H522 lung 88.8% | A549/ATCC NSCLC 105% | 786-0 renal 103% | COLO 205 colon 54% | DU-145 prostate 78.9% | MALME-3M melanoma 89.9% | RXF 393 renal 106% | SF-268 CNS 97% | SF-295 CNS 102% | SF-539 CNS 86.3% | UACC-257 melanoma 88.1% | M14 melanoma 95.5%

CCc1cccc(CC)c1NC(=O)c1sc2nc3c(cc2c1N)CCCC3
inactive: NCI-H23 lung 87% | NCI-H226 lung 83.2% | NCI-H322M lung 92.8% | NCI-H460 lung 91.1% | HOP-92 NSCLC 51.2% | NCI-H522 lung 41.9% | A549/ATCC NSCLC 69.7% | 786-0 renal 87.8% | COLO 205 colon 105% | DU-145 prostate 98.6% | K-562 leukemia 26.6% | MALME-3M melanoma 54.3% | MDA-MB-231 breast 79.5% | RXF 393 renal 81.6% | SF-268 CNS 82.6% | SF-295 CNS 45.7% | SF-539 CNS 74.5% | M14 melanoma 52%

N#CC1c2ccccc2-c2ccccc2N1C(=O)c1ccccc1 (configuration not stated)
active: COLO 205 colon -1.39% | SF-295 CNS 4.01% | SF-539 CNS 0.949% | M14 melanoma 2.12%
inactive: NCI-H23 lung 22.6% | NCI-H226 lung 17.8% | NCI-H322M lung 57% | NCI-H460 lung 18.1% | HOP-92 NSCLC 45.2% | NCI-H522 lung 14.5% | A549/ATCC NSCLC 31.8% | 786-0 renal 17% | DU-145 prostate 11.9% | K-562 leukemia 41.5% | MALME-3M melanoma 84% | MDA-MB-231 breast 16.6% | RXF 393 renal 31.7% | SF-268 CNS 34.4% | UACC-257 melanoma 75.9%

COc1cc(-c2cc3ncccc3c3[nH]c(=O)c4cccnc4c23)cc(OC)c1OC
inactive: NCI-H23 lung 44.5% | NCI-H226 lung 28.3% | NCI-H322M lung 52.6% | HOP-92 NSCLC 30.6% | NCI-H522 lung 34.3% | A549/ATCC NSCLC 23.8% | 786-0 renal 24.7% | DU-145 prostate 14.1% | K-562 leukemia 10.5% | MALME-3M melanoma 55.4% | MDA-MB-231 breast 36.7% | SF-268 CNS 51.2% | SF-295 CNS 12.6% | UACC-257 melanoma 51.5% | M14 melanoma 12.8%
active: COLO 205 colon -18.6% | RXF 393 renal -3.08% | SF-539 CNS 5.37%
